Screening data from PubChem.
In the library only some 6.7% were active in any assay of this set; here they are far more common.
Pf Dd2 growth: blocks growth of Plasmodium falciparum Dd2 parasites | P. falciparum Dd2 growth, SYBR Green, 72 h; hits give low values | activity change, % at 10 µM | hit rate 2.3% among 94,000; in the data active = activity change below about -80%
T cruzi growth: inhibitors of T. cruzi proliferation. hit rate 5.9% among 77,000. T. cruzi beta-gal in NIH3T3, GalScreen luminescence, 90 h. inhibition, % at 8.34 µM. AID 624255;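 active = mean inhibition above about 93%, with at least 55% of replicates each passing it, limit read from the data, passing the limit was not always enough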
C diff growth: blocks growth of Clostridium difficile; Clostridium difficile clinical isolate growth, OD600, 24 h; hits give low values; growth activity, negative = inhibition, % at 16 µg/mL (by protocol); hit rate 0.25% among 86,000; AID 1259249;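 active = mean growth activity at or below -80% and every replicate also at or below -80%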;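 also: 0% = DMSO wells and -100% = levofloxacin 16 µg/mL wells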
Active calls of the source: *; ? = inconclusive; . = no result shown; ! = a repeat was not active.

SMILES	Pf Dd2 growth	T cruzi growth	C diff growth
C[C@@H]1CN([C@H](C)CO)C(=O)c2cc(C3=CCCCC3)cnc2O[C@H]1CN(C)Cc1cccc(F)c1	-24	89	6
COc1cccc(NC(=O)N(C)C[C@@H]2Oc3cc(C#Cc4ccccc4)ccc3S(=O)(=O)N([C@@H](C)CO)C[C@@H]2C)c1	-91*	?	-7
Cc1ccc(S(=O)(=O)N(C)C[C@@H]2Oc3ccc(NC(=O)CCCCCC(=O)Nc4ccccc4N)cc3CC(=O)N([C@@H](C)CO)C[C@@H]2C)cc1	-88*	50	-5
COc1ccc(S(=O)(=O)N(C)C[C@H]2OCCCC[C@@H](C)Oc3ccc(NC(=O)C4CCCCC4)cc3C(=O)N([C@H](C)CO)C[C@@H]2C)cc1	-44	37	2
COc1cccc(-c2ccc3c(c2)[C@H]2[C@H](CCN2C(=O)C2CC2)[C@H](CO)N3)c1	-58	.	-18
CN1C[C@@H](O)COC[C@H]2O[C@H](CC(=O)N3CCN(c4ccccc4)CC3)CC[C@@H]21	2	2	-6
N#C[C@@H]1[C@@H](c2ccc(C#Cc3ccc(F)cc3)cc2)[C@H](CO)N1C(=O)C1CCCC1	-86*	92	7
COc1ccc2c3c(n(C)c2c1)[C@H](CO)N(C(=O)c1ccccc1)CC31CCN(C(=O)c2ccccc2)CC1	-88*	.	-8
CS(=O)(=O)N1[C@H](C#N)[C@H](c2ccccc2-c2ccc(F)cc2)[C@H]1CO	-86*	.	-15
C[C@H]1CN([C@@H](C)CO)S(=O)(=O)c2ccc(C#Cc3ccncc3)cc2O[C@@H]1CN(C)S(=O)(=O)c1ccc(F)cc1	-88*	98	-2
COCC(=O)N1CC(=O)N2[C@H](C1)[C@@H](c1ccc(C#CC3CCCCC3)cc1)[C@@H]2CO	-36	.	-19
O=C(C[C@H]1CC[C@@H]2[C@H](COC[C@H](O)CN2Cc2cccc(C(F)(F)F)c2)O1)NCc1ccccc1	-2	37	8
Cc1ccc(-c2ccc([C@H]3[C@@H](CO)N4C(=O)CN(C(=O)Nc5cccc(F)c5)C[C@@H]34)cc2)cc1	-40	.	11
C[C@@H]1CN([C@H](C)CO)C(=O)c2cc(NC(=O)Nc3ccc(F)cc3)ccc2O[C@@H](C)CCCCO[C@H]1CN(C)S(=O)(=O)c1ccc(Cl)cc1	-73	88	-7
CC(C)c1ccc(NC(=O)C[C@H]2CC[C@H]3[C@@H](COc4ccc(NC(=O)c5ccno5)cc4C(=O)N3C)O2)cc1	.	79	23
COc1ccc2c3c([nH]c2c1)[C@H](CO)N(Cc1cc(F)ccc1F)CC31CCN(C)CC1	26	.	.
CO[C@H]1CN(C)C(=O)c2ccc(NC(=O)C3CCOCC3)cc2OC[C@@H](C)N(C(=O)c2ccccc2)C[C@H]1C	1	-37	.
C[C@@H]1CCCCO[C@H](CN(C)Cc2ccncc2)[C@H](C)CN([C@@H](C)CO)C(=O)c2cc(NC(=O)C3CCCCC3)ccc2O1	-10	90	-5
C[C@@H]1CCCCO[C@H](CN(C)C(=O)Nc2cccc3ccccc23)[C@H](C)CN([C@H](C)CO)C(=O)c2cc(NC(=O)Cc3ccccc3)ccc2O1	-84*	.	-2
CO[C@@H]1CN(C)C(=O)c2ccc(NC(=O)c3ccc(-c4ccccc4)cc3)cc2OC[C@@H](C)NC[C@H]1C	-87*	.	42
COc1ccc(C#Cc2ccc3c(c2)[C@H]2[C@H](CCN2Cc2ccncc2)[C@@H](CO)N3)cc1	-92*	.	5
C[C@@H]1CN([C@@H](C)CO)C(=O)c2cc(NS(=O)(=O)c3ccccc3)ccc2O[C@@H](C)CCCCO[C@H]1CN(C)Cc1ccccc1	-18	.	1
N#C[C@@H]1[C@@H](c2ccc(C#Cc3cccc(F)c3)cc2)[C@H](CO)N1C(=O)C1CC1	-34	93	3
CNC(=O)C[C@H]1CC[C@@H]2[C@H](COC[C@@H](O)CN2C(=O)Nc2ccc(Cl)c(Cl)c2)O1	-8	20	0
O=C(c1cccnc1)N1CC(=O)N2[C@H](C1)[C@@H](c1ccc(-c3cccnc3)cc1)[C@@H]2CO	-87*	.	-6
SMILES	Pf Dd2 growth	T cruzi growth	C diff growth
Cc1ccccc1-c1ccc([C@@H]2[C@H](CO)N3CCCCN(C(=O)Nc4cccc(F)c4)C[C@@H]23)cc1	-36	52	-96*
Cc1noc(C)c1S(=O)(=O)Nc1ccc2c(c1)C(=O)N([C@@H](C)CO)C[C@@H](C)[C@@H](CN(C)Cc1ccc(C(=O)O)cc1)OCCCC[C@H](C)O2	3	-25	5
Cc1noc(C)c1NC(=O)Nc1cccc2c1O[C@@H](CN(C)S(=O)(=O)c1cccs1)[C@@H](C)CN([C@@H](C)CO)C2=O	24	-43	.
COc1ccc(CNC(=O)C[C@H]2C=C[C@@H](NC(=O)c3ccc4c(c3)OCO4)[C@@H](CO)O2)cc1	2	.	-3
OC[C@@H]1CC[C@@H]2O[C@H](CCc3ccc(-c4ccc(F)cc4)cc3)[C@H](n3cc(C4CC4)nn3)C[C@@H]2O1	-78	.	-9
O=C(Nc1ccccc1F)N1CCCCN2[C@H](CO)[C@H](c3ccc(C#Cc4ccccc4)cc3)[C@@H]2C1	-89*	75	-2
COc1ccc(NC(=O)Nc2ccc3c(c2)[C@@H]2C[C@H](CC(=O)N[C@@H](C)c4ccccc4)O[C@H](CO)[C@@H]2O3)cc1	-87*	.	13
COc1ccc(NC(=O)Nc2cccc3c2O[C@H](CN(C)C(=O)Nc2ccc(OC)cc2)[C@H](C)CN([C@@H](C)CO)C3=O)cc1	-68	-8	-12
CC(=O)N(C)C[C@H]1Oc2cc(C3=CCCCC3)ccc2S(=O)(=O)N([C@@H](C)CO)C[C@@H]1C	7	34	.
COc1ccc2c3c([nH]c2c1)[C@@H](CO)N(Cc1ccc(Cl)cc1)CC31CCN(Cc2ccccc2)CC1	-80	.	25
COc1ccc2c3c([nH]c2c1)[C@H](CO)N(Cc1ccc(Cl)cc1)CC31CN(Cc2nccs2)C1	-86*	.	10
C[C@H]1CN([C@@H](C)CO)C(=O)c2cccc(N(C)C)c2O[C@@H]1CN(C)Cc1ccncc1	12	-29	0
O=C(Nc1cc(F)ccc1F)N1CCCCN2[C@H](C1)[C@@H](c1ccc(-c3ccncc3)cc1)[C@@H]2CO	-14	94	-1
C[C@@H]1CCCCO[C@H](CN(C)C(=O)Nc2ccccc2)[C@H](C)CN([C@@H](C)CO)C(=O)c2cc(NC(=O)C3CCCCC3)ccc2O1	-71	57	0
C[C@H]1CN([C@@H](C)CO)C(=O)c2cc(C#CC3(O)CCCC3)cnc2O[C@H]1CN(C)C(=O)Cc1cccnc1	5	.	-3
C[C@@H]1CN([C@H](C)CO)C(=O)c2cc(NC(=O)c3ccccc3)ccc2O[C@@H](C)CCCCO[C@@H]1CN(C)S(=O)(=O)c1ccc(F)cc1	-85*	.	5
CCCNC(=O)Nc1ccc2c(c1)C(=O)N(C)C[C@@H](OC)[C@H](C)CN(C(=O)C1CCOCC1)[C@@H](C)CO2	-87*	-59	.
C[C@H]1CCCCO[C@H](CN(C)C(=O)CCCN(C)C)[C@@H](C)CN([C@@H](C)CO)C(=O)c2cc(NC(=O)c3ccncc3)ccc2O1	9	47	-1
COc1cccc(C#Cc2ccc3c(c2)[C@H]2[C@H](CCN2C(=O)c2ccccc2F)[C@H](CO)N3)c1	-28	60	-2
